Measured values reported in PubChem BioAssay (NCI).
About 83,000 compounds went through this panel and 20% of them were active in at least one assay; those are over-represented in the sample as a whole.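 Each cell line was grown in a 96-well plate and treated with one concentration of compound for 48 hours. Values below 10 were considered active.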 Values without a mark were called inactive. The source made the active and inactive calls.

Assays:
Assay in all cases: NCI-60 one-dose screen, 48 h (100 = growth as untreated, 0 = no growth, -100 = all killed)
Settings in all cases: 10 µM unless noted
EKVX NSCLC = tested on: EKVX NSCLC
SN12C renal = tested on: SN12C renal
UO-31 renal = tested on: UO-31 renal
TK-10 renal = tested on: TK-10 renal
ACHN renal = tested on: ACHN renal
CAKI-1 renal = tested on: CAKI-1 renal
A498 renal = tested on: A498 renal
CCRF-CEM leukemia = tested on: CCRF-CEM leukemia
MOLT-4 leukemia = tested on: MOLT-4 leukemia
SR leukemia = tested on: SR leukemia
RPMI-8226 leukemia = tested on: RPMI-8226 leukemia
OVCAR-8 ovarian = tested on: OVCAR-8 ovarian
OVCAR-5 ovarian = tested on: OVCAR-5 ovarian
OVCAR-4 ovarian = tested on: OVCAR-4 ovarian
SK-OV-3 ovarian = tested on: SK-OV-3 ovarian
IGROV1 ovarian = tested on: IGROV1 ovarian
OVCAR-3 ovarian = tested on: OVCAR-3 ovarian
HS 578T breast = tested on: HS 578T breast
NCI/ADR-RES ovarian = tested on: NCI/ADR-RES ovarian

Row | SMILES | growth (EKVX NSCLC) | growth (SN12C renal) | growth (UO-31 renal) | growth (TK-10 renal) | growth (ACHN renal) | growth (CAKI-1 renal) | growth (A498 renal) | growth (CCRF-CEM leukemia) | growth (MOLT-4 leukemia) | growth (SR leukemia) | growth (RPMI-8226 leukemia) | growth (OVCAR-8 ovarian) | growth (OVCAR-5 ovarian) | growth (OVCAR-4 ovarian) | growth (SK-OV-3 ovarian) | growth (IGROV1 ovarian) | growth (OVCAR-3 ovarian) | growth (HS 578T breast) | growth (NCI/ADR-RES ovarian)
1 | Oc1c(I)cc(-c2nc3ccccc3s2)cc1CN(Cc1ccccn1)Cc1ccccn1 | 8.07% (active) | 17.3% | -26.6% (active) | 14.5% | 8.93% (active) | 5.39% (active) | 18.1% | 7.86% (active) | 0.129% (active) | 6.31% (active) | 15.2% | 10.9% | 49.7% | 31.9% | 18.5% | 5.99% (active) | 31.5% | 46.8% | -2.29% (active)
2 | Clc1ccc(-c2nc(-c3c[nH]c4ncccc34)cs2)cc1 | 34.7% [100 µM] | 62.4% [100 µM] | 65.7% [100 µM] | 39.7% [100 µM] | 66.9% [100 µM] | 49.4% [100 µM] | 47.2% [100 µM] | 109% [100 µM] | 98.1% [100 µM] | 85.4% [100 µM] | 91.4% [100 µM] | 29.7% [100 µM] | 73.7% [100 µM] | 28.3% [100 µM] | 29.3% [100 µM] | 72.7% [100 µM] | 68.7% [100 µM] | 44.3% [100 µM] | 41.2% [100 µM]
3 | O=C(Nc1cccc(NC(=O)C2CCCCC2)c1)c1ccccn1 | 92% | 102% | 88.7% | 112% | 103% | 94.9% | 96.1% | 106% | 91.3% | 88.9% | 105% | 104% | 105% | 101% | 102% | 98.7% | 104% | 111% | 93.8%
4 | COc1ccccc1NC(=O)c1ccc(/C=C/C(=O)c2nccn2C)cc1 | -12.2% (active) | -80.4% (active) | -94.5% (active) | -45.6% (active) | -100% (active) | -38.7% (active) | -39.8% (active) | -11.6% (active) | 0.601% (active) | -18.2% (active) | – | 4.61% (active) | -80.9% (active) | -34.8% (active) | 15.8% | -56.5% (active) | -90.9% (active) | 35.5% | 5.75% (active)
